The sample as a whole holds a higher share of hits than the screen did.
Shiga toxin inh: inhibitors of Shiga toxin in Vero cells; Vero cells, Shiga toxin protein synthesis inhibition reporter; inhibition, % at 38.7 µM; 9.2% of 290,000 active; in the data active = inhibition mostly above about 28%, no sharp cut-off; inactive = mostly below about 43%; note: 0% is about no effect
AmpC inh no detg: inhibitors of E. coli AmpC beta-lactamase without detergent; P00811; AmpC nitrocefin hydrolysis, absorbance 480 nm, 0.0001% Triton; Potency, µM (doses to about 57.1 µM), without a hit: top-dose activity change, negative = inhibition, usual class: inhibitors; 0.52% of 330,000 active; AID 485341;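 note: potency is the fitted concentration of half-maximal effect; plate controls were no compound for no effect and no enzyme for full effect; nearly all actives have a fitted effect of over 20% in size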
Target sequence (P00811 whole entry, looked up): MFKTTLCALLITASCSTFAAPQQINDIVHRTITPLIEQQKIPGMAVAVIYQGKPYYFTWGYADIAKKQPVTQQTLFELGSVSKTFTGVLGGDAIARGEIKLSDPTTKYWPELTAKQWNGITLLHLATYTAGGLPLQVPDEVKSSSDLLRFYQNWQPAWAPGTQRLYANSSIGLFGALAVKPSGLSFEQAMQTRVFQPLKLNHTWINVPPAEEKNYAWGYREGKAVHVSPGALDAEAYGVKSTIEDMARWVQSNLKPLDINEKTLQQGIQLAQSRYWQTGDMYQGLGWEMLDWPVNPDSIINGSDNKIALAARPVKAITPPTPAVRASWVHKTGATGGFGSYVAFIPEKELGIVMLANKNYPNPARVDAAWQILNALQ
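AmpC (5.3 nM in the dispensed reagent) in 20 mM phosphate pH 7.0 with 0.01% (detergent screen) or 0.0001% Triton X-100 was preincubated with compounds for 15 min at room temperature. Nitrocefin was then added from an 800 uM solution, and hydrolysis was followed at 480 nm.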
AMA1-RON2 inh: disrupts binding of P. falciparum AMA1 to RON2; Potency, µM (highest dose often 58.2 µM), without a hit: top-dose activity change, negative = inhibition, hits mostly inhibitors; AlphaScreen AMA1-biotinylated RON2 peptide binding; AID 720542; 0.2% of 360,000 active;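 note: potency is the fitted concentration of half-maximal effect; 0% = vehicle wells and -100% = peptide control; nearly all actives have a fitted effect of over 45% in size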
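AMA1 (3D7) with his tag at 25 nM final met compounds first, then biotinylated RON2 peptide at 25 nM; detection used donor plus acceptor beads, 10 µg/mL apiece, read by AlphaScreen after 30 min at room temperature.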
SARS PLP yeast: blocks SARS-CoV papain-like protease in a yeast assay. Potency, µM (series often up to 32.9 µM), without a hit: top-dose activity, positive = growth rescue, most hits filed as activators. 0.19% of 330,000 active. AID 485353. S. cerevisiae expressing SARS-CoV PLpro, growth rescue; calls by dose curve; note: potency is the fitted concentration of half-maximal effect; 0% is about no effect; nearly all actives have a fitted effect of over 55% in size
CHX counter: affects cycloheximide protein synthesis inhibition readout, counter-screen. cell reporter, cycloheximide protein synthesis inhibition counterscreen. max response, %. 12% of 300,000 active. AID 2314; in the data active = max response mostly above about 13%, no sharp cut-off; inactive = mostly below about 14%; note: read at 38.3 µM for the half of the compounds with a filed dose; 0% is about no effect
AmpC detergent: blocks E. coli AmpC beta-lactamase in detergent assay | P00811 | AmpC hydrolysis of nitrocefin, absorbance 480 nm, 0.01% Triton | Potency, µM (doses to about 114 µM), inactives show at the top dose activity change, negative = inhibition, hits mostly inhibitors | 0.041% of 370,000 active | AID 485294;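 note: potency is the fitted concentration of half-maximal effect; 0% = no-compound wells and -100% = no-enzyme wells; nearly all actives have a fitted effect of over 25% in size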
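20 mM phosphate pH 7.0 + 0.01% (detergent screen) or 0.0001% Triton X-100; 5.3 nM AmpC reagent; cpd preinc 15 min RT; nitrocefin (800 uM stock) to start; A480 q20 s × 4 min; Activity was normalised to no-enzyme and no-compound control wells.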
Starred values were filed as active, the others as inactive; ? = inconclusive; . = no result shown; + = active, no number; [ ] = another dose, or the depositor's remark. Unless noted, calls come from the whole dose curve; as a rule, active = well fitted curve in the direction sought with a large enough effect; inconclusive = small, poorly fitted or top-dose-only effect, or another doubt; inactive = no such curve, though single readings can be large; an effect the other way counts as inactive or inconclusive.

SMILES	Shiga toxin inh	AmpC inh no detg	AMA1-RON2 inh	SARS PLP yeast	CHX counter	AmpC detergent
CCn1cc(Cl)c(C(=O)Nc2ccc3c(c2)OCCO3)n1	168*	-31%	-2%	-3%	44*	-8%
COCCCNC(=S)N1CCN(c2nc3ccccc3s2)CC1	21	86%	-12%	0%	14*	4%
CC(=O)c1cccc(NC(=O)CCS(=O)(=O)c2ccc(Br)s2)c1	23	-35%	-2%	-1%	18	-12%
CCOc1ncccc1C(=O)OCC(=O)c1ccc(OC)c(OC)c1	-1	25%	-15%	-4%	14	-11%
CN1CCN(CCCNC(=O)c2ccc(/C=C3\Oc4ccccc4N(Cc4ccccc4F)C3=O)cc2)CC1	-3	123%	59%	-18%	-7	2%
CCOC(=O)c1ccc(NC(=O)CCn2nnc3ccccc32)cc1	42	-29%	5%	28%	12*	-10%
COC(=O)CSc1nc2c(c(-c3ccc(O)cc3)c1C#N)CCCC2	-3	-30%	-2%	-2%	-3	9%
Cc1ccc(Cl)cc1NC(=O)c1ocnc1C	-6	-19%	3%	6%	9	-12%
COc1ccc(/C=C2\SC(=S)N(C(C(=O)O)c3ccccc3)C2=O)c(OC)c1 (stereo not given)	19	-35%	-7%	-1%	1	1%
Cc1[nH]c2ccccc2c1/C=N/NC(=O)c1ccccc1	51*	-38%	29%	-1%	42*	-3%
CC1=NN(c2ccccc2)C(=O)C1C=Nc1ccccc1O (stereo not given)	27*	-36%	47%	-3%	14	10%
Cc1ccc(/C=N/n2c(C)nnc2C)s1	15	1%	-12%	-5%	-2	0%
COc1ccc(/C=N/Nc2nc(-c3cccc(S(=O)(=O)N4CCCC4)c3)cs2)c(OC)c1	-4	-55%	8%	3%	-1	-7%
COc1ccccc1N(C)S(=O)(=O)c1ccc(C(=O)NCCCN2CCCC2=O)cc1	.	.	5%	.	.	.
CCN(CC)CCCNC(=O)/C=C/C(=O)O	-15	0%	13%	0%	-3	0%
CS(=O)(=O)N(Cc1ccccc1)c1ccccc1C(=O)Nc1ccccc1C(=O)NCc1ccco1	-7	-6%	10%	1%	-1	0%
Cc1ccc(OCc2cc(C(=O)N3CC4C[C@@H]5CC3C[C@H](C4)C5)no2)cc1C	135*	-27%	11%	?	35*	?
Oc1cccc(C=NCc2ccccc2)c1O	-6	-32%	-15%	-6%	-1	-13%
CCCN(CCC)c1ccc(C2N=C(N)Nc3nc4ccccc4n32)cc1 (stereo not given)	.	.	.	.	.	25%
O=C(COC(=O)/C=C/c1ccc2c(c1)OCO2)NCc1ccccc1	.	-20%	11%	-5%	.	-15%
Brc1ccc2[nH]c3c(c2c1)CCC3	5	-56%	?	-2%	-1	10%
COc1ccc2nc(NC(=O)CN3CCN(C)CC3)sc2c1	152*	-8%	-5%	-2%	46*	?
CSCCC(C(=O)N(C)CC(=O)Nc1cccc(F)c1)N1C(=O)c2ccccc2C1=O (stereo not given)	.	-20%	0%	-9%	.	-8%
COc1ccc(CNc2nc3ccccc3n2CCN2CCCCC2)cc1	-1	19%[2.29 µM]	0%	0%	-3	?
COC(=O)c1sc(SC)nc1N	34	-2%	6%	2%	11	4%
SMILES	Shiga toxin inh	AmpC inh no detg	AMA1-RON2 inh	SARS PLP yeast	CHX counter	AmpC detergent
CCOC(=O)c1ccc(S(=O)(=O)NNC(=O)COc2cccc(C)c2)cc1	-4	-12%	4%	-14%	-2	-4%
COc1cccc(NC(=S)N2CCn3cccc3C2c2cccnc2)c1 (stereo not given)	33*	15%	-10%	5%	6	1%
COc1ccc(NC(C)=O)cc1NC(C)c1nc2sc(C)c(C)c2c(=O)[nH]1 (stereo not given)	4	7%	5%	-3%	-3	-1%
c1cncc(CNc2cccc(-c3nc4ccccc4[nH]3)c2)c1	+	-41%	-29%	-5%	54*	12%
CCCNC(=O)CCNS(=O)(=O)c1ccc2c(c1)c(=O)n(C)c(=O)n2C	.	.	.	.	.	9%
CCOc1ccc(N2C(=O)C3Sc4[nH]c(=O)sc4C(/C=C/c4ccccc4)C3C2=O)cc1 (stereo not given)	5	-58%	-2%	-12%	-3	?
CN(C)c1cccc(C(=O)Nc2cccc(F)c2)c1	68*	-20%	-34%	-20%	41*	-12%
CCN(CC)c1ccc(/C=N/NC(=O)Nc2nonc2N)cc1	66*	-38%	-4%	-8%	57*	?
Cc1cc(N2CCCCC2)nc(N2CCOCC2)n1	-2	-14%	-14%	27%	-4	1%
CCOc1ccc2nc(NC(=O)C3CCN(C(=O)c4ccco4)CC3)sc2c1	74*	32%	-4%	-4%	27*	8%
COCCn1c(SCC(=O)N2CCCC2)nnc1-c1ccco1	-3	-18%	2%	9%	-6	-14%
CCOc1cc2sc(N3CCC(C(=O)Nc4ccc(C)cc4)CC3)nc2cc1Br	149*	.	.	.	55*	8%
COc1ccc(-c2cc3ccccc3oc2=O)cc1	.	.	45%	.	.	.
COc1cccc(-c2csc(NC3OC(=O)c4c3ccc(OC)c4OC)n2)c1 (stereo not given)	42	-24%	-13%	-3%	46*	-6%
O=C(Nc1ccc(Br)cc1Cl)c1cnccn1	30	-26%	14%	-1%	19*	?
O=C1c2ccccc2C(=O)N1/N=C/c1ccc(O)c(O)c1	47*	-32%	9%	13%	9	-1%
CN1CCN(CCOc2ccc(-c3ccccc3)cc2)CC1	86*	92%	3%	?	46*	-2%
CC(C)(C)c1cc(C(=O)N/N=C/c2ccccn2)n[nH]1	53*	-21%	96%	0%	21*	-7%
Cc1ccccc1C(=O)Nc1cccc(N)c1	31*	-18%	18%	-4%	18*	-6%
Cc1ccc(C(=O)Nc2cccc(C(=O)N3CCOCC3)c2)cc1Cl	36	2%	14%	3%	16*	?
CC1Cc2ccccc2N1C(=S)NC(=O)c1ccco1 (stereo not given)	23	-22%	24%	-1%	6	-16%
C/C(=N\NC(=O)c1ccc(O)cc1)c1ccc(NC(=O)Cc2ccccc2)cc1	170*	-60%	66%	7%	36*	4%
c1ccc(-c2nn[nH]n2)cc1	-9	-25%	-2%	-3%	-3	1%
Cc1ccc(C2CCN(C(=S)NC3CCCCC3)C2)cc1 (stereo not given)	70*	-16%	-28%	-1%	20*	-1%
CC/C(=N/NC(=O)c1ccc(Br)cc1)c1ccc(OCCN2CCOCC2)cc1	52*	-19%	61%	6%	17	5%
CCOC(=O)c1c(NC(=O)Cc2coc3cc(C)ccc23)sc2c1CCCC2	.	.	.	.	.	-7%

From PubChem
